PubChem BioAssay (NCATS)
Results filed as inconclusive are left out. Calls of active or inactive are those of the source. Unless noted, the call rests on the fitted dose curve; in most records, active means well fitted curve in the direction sought with a large enough effect; inconclusive means small, poorly fitted or top-dose-only effect, or another doubt; inactive means no such curve, though single readings can be large; an effect the other way counts as inactive or inconclusive.

Legend:
[1] = target: Glucocorticoid receptor (Homo sapiens) (UniProt P04150); assay: GR-GFP Redistribution (AID 450;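 active means compounds whose dose series gives a full or clear partial fitted curve of increased nuclear translocation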; further: potency means the concentration at half of the fitted maximal effect); settings: U2OS GR-GFP nuclear translocation, laser cytometry, 2 h
Glucocorticoid receptor (Homo sapiens), sequence (P04150 whole entry, looked up, the tested form may be a part): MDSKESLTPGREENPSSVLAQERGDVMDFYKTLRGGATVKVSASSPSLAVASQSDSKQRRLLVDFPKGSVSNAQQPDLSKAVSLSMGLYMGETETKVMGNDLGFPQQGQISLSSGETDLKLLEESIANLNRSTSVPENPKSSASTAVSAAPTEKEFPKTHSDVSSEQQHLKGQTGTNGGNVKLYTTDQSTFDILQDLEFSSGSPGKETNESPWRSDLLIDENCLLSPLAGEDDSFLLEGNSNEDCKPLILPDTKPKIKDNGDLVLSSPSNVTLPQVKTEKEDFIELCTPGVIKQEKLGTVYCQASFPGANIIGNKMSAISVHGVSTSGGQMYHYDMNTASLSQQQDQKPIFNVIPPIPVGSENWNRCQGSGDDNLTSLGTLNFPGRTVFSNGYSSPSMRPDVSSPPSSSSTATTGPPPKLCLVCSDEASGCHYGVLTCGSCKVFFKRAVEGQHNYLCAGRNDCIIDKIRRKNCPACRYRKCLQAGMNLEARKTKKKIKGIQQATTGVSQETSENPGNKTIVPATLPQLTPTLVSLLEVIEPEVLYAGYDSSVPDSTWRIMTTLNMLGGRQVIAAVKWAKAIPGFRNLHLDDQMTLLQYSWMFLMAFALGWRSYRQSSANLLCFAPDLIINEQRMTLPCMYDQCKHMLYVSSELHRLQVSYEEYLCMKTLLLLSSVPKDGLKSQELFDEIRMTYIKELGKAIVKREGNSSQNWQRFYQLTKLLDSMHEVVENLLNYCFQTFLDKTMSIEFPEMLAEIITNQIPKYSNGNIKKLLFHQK

[2] = target: Glucocorticoid receptor (Homo sapiens) (UniProt P04150); assay: GR-EFC Redistribution (AID 451; calls by dose curve; further: potency means the concentration at half of the fitted maximal effect); settings: CHO-K1 GR-EFC translocation, beta-gal luminescence, 2 h
Method in brief: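 CHO-K1 cells expressing nuclear EA and GR-ED fragments of b-gal; compounds titrated up to 46 uM final, 2 h at 37 C. GR nuclear translocation read as complemented b-gal luminescence after 1 h RT detection.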

[3] = target: Mitogen-activated protein kinase 10 (Mus musculus) (UniProt Q61831); assay: JNK3 AlphaScreen Assay (AID 530; active means well fitted curve in either direction with a large enough effect, not every such curve was filed as active;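 further: kinase came from lysate of stimulated human HepG2 cells; signal reports phosphorylation of biotinylated GST-cJun 1-79 at Ser73 with 10 µM ATP; on the % scale 0 is the no-effect control and ±100 the full control effect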); settings: JNK3 lysate, c-Jun phosphorylation; series mostly up to 57.1 µM
Method in brief: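 qHTS format: compounds tested as titrations against IL-1beta/TNF-alpha-activated HepG2 lysate JNK3 with biotin-GST-cJun substrate and 10 uM ATP at room temperature. Loss of anti-phospho-cJun AlphaScreen signal indicates inhibition.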

[4] = target: Ubiquitin carboxyl-terminal hydrolase 1 (Homo sapiens) (UniProt O94782); assay: Inhibitors of USP1/UAF1: Pilot qHTS (AID 504865); settings: purified USP1/UAF1, Ub-rhodamine cleavage fluorescence; series mostly up to 114 µM;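 further: rhodamine fluorescence freed from ubiquitin-rhodamine substrate followed over time; top concentration of the series differs between compounds; on the % scale 0 is the no-effect control and ±100 the full control effect; nearly all actives have a fitted effect of over 35% in size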
Ubiquitin carboxyl-terminal hydrolase 1 (Homo sapiens), sequence (O94782 whole entry, looked up): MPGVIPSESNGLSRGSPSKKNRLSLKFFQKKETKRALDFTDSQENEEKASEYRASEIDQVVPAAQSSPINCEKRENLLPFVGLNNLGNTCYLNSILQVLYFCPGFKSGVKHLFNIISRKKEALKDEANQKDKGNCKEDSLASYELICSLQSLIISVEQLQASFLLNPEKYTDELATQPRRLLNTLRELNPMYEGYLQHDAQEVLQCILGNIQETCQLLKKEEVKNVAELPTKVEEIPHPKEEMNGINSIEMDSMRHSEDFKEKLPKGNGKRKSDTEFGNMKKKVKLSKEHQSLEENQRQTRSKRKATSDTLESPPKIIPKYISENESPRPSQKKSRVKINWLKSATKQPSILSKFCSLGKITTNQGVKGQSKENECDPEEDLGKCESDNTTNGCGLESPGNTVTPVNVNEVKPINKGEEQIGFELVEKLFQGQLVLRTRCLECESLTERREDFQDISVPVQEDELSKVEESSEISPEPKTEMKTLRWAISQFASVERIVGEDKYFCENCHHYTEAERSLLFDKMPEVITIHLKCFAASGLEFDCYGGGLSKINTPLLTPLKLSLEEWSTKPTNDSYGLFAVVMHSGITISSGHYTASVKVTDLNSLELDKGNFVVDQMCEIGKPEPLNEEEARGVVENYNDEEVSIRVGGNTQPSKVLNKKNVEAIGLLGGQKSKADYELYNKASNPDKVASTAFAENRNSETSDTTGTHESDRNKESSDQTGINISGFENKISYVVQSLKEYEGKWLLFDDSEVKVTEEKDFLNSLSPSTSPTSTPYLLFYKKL
Method in brief: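 1nM USP1/UAF1 + cpd, 15 min RT; start w/ Ub-Rho 150nM final; kinetic FL 480/540 nm, 6 reads q60 s. Buffer 50mM HEPES pH 7.8, 0.5mM EDTA, 1mM TCEP, 0.01% Tween-20, 0.1 mg/ml BSA.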

[5] = target: DNA dC->dU-editing enzyme APOBEC-3G (Homo sapiens) (UniProt Q9HC16); assay: qHTS for inhibitors of Vif-A3G interactions: Validation (AID 588379); settings: Vif-A3G protein interaction assay; series mostly up to 46.1 µM; further: 0% is about no effect
DNA dC->dU-editing enzyme APOBEC-3G (Homo sapiens), sequence (Q9HC16 whole entry, looked up): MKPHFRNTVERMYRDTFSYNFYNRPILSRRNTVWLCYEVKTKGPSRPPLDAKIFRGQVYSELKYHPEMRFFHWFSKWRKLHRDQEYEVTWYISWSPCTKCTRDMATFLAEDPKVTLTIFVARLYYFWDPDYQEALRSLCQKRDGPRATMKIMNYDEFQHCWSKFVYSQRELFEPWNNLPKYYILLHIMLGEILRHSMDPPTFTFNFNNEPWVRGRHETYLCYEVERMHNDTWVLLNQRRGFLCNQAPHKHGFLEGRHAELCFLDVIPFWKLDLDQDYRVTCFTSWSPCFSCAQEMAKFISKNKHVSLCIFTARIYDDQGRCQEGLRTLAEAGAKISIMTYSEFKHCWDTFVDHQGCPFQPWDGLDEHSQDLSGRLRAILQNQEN
Method in brief: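 HeLa cells stably expressing Vif and A3G-eYFP, 700 cells/well, incubated overnight at 37 deg C, then exposed to compound overnight at 37 deg C. Inhibition of Vif-mediated degradation read as increased yellow fluorescence (Ex 488/Em 500-530) by laser-scanning cytometry.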

[6] = tested on: Zika virus NS2B-NS3 protease; assay: Primary screen GU AMC qHTS for Zika virus inhibitors (AID 1347154); settings: Zika NS2B-NS3 unlinked protease, AMC fluorogenic substrate; series mostly up to 54.1 µM;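 further: 0% = no-inhibitor control and -100% = no-enzyme control; nearly all actives have a fitted effect of over 70% in size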
Method in brief: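 Unlinked Zika NS2B hydrophilic domain–NS3 protease complex at 25 nM in 10 mM Tris-HCl pH 8.0, 0.01% Tween 20, with an AMC peptide substrate. Fluorescence change (340/450 nm) over 15 min at room temperature, normalized to controls, fitted to 4-parameter Hill.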

[7] = AP1 Signaling Pathway (AID 357; active means well fitted curve in either direction with a large enough effect, not every such curve was filed as active;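 further: ME-180 reporter cells stimulated with EGF at its EC50 level; on the % scale 0 is the no-effect control and ±100 the full control effect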); settings: ME-180 (cervical carcinoma) AP-1-bla reporter, EGF-induced, beta-lactamase ratio, 5 h; series mostly up to 38 µM
Method in brief: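 First, ME-180 AP-1-bla cells were cultured overnight at 37 °C in low-serum Opti-MEM. Next, titrated compounds with EC50 EGF were incubated 5 hours. Finally, CCF4 was added for 2.5 hours and the 460/530 nm ratio recorded.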

[8] = target: Cytochrome P450 1A2 (Homo sapiens) (UniProt P05177); assay: p450-cyp1a2 (AID 410; calls by dose curve; further: potency means the concentration at half of the fitted maximal effect;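 on activity change, negative = inhibition: -100% = full effect of reference inhibitor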); settings: recombinant CYP1A2, luciferin-ME demethylation, luminescence; series mostly up to 57 µM
Cytochrome P450 1A2 (Homo sapiens), sequence (P05177 whole entry, looked up): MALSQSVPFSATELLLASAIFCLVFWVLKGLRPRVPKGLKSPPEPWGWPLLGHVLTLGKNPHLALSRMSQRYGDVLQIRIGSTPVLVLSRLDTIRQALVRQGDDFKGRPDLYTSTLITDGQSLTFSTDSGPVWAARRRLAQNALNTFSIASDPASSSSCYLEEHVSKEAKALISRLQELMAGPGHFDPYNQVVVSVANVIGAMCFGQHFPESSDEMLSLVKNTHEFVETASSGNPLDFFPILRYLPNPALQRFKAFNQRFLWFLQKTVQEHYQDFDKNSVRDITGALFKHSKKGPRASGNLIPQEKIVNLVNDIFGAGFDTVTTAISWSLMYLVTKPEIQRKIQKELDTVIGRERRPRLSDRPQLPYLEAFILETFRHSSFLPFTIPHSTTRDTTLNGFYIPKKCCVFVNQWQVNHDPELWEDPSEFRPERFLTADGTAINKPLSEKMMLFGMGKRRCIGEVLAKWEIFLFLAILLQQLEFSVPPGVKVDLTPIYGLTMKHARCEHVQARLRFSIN
Method in brief: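 Human CYP1A2 (20nM) demethylated Luciferin-ME at its Km (100uM) in 100mM KPO4. After 10 min compound preincubation, NADPH regeneration ran the reaction 60 min at room temperature. Luciferin was read by luminescence, normalized to 57 uM furafylline.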

[9] = NFAT Signaling Pathway (AID 444; active means well fitted curve in either direction with a large enough effect, not every such curve was filed as active;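 further: carbachol stimulus at about its EC50 of 1 µM final; on the % scale 0 is the no-effect control and ±100 the full control effect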); settings: Jurkat NFAT-bla M1, carbachol, beta-lactamase ratio, 5 h
Method in brief: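 Jurkat cells with NFAT-driven β-lactamase reporter and co-expressed M1 receptor, stimulated with carbachol (final 1 uM, ~EC50), compound titration, 5 h at 37 °C. CCF4 loaded 1 h at RT; 460/530 nm ratio gave %activity and AC50.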

[10] = target: 3',5'-cyclic-AMP phosphodiesterase 4B (Homo sapiens) (UniProt Q07343); assay: qHTS Assay for Inhibitors of PDE-IV (AID 607; active means well fitted activation curve with a large enough effect in the main read-out, with a control signal flat, not every such curve was filed as active; further: % of control where 0% means no effect); settings: HEK293 ACTOne CNG channel cells, membrane potential fluorescence; series mostly up to 22.9 µM
3',5'-cyclic-AMP phosphodiesterase 4B (Homo sapiens), sequence (Q07343 whole entry, looked up): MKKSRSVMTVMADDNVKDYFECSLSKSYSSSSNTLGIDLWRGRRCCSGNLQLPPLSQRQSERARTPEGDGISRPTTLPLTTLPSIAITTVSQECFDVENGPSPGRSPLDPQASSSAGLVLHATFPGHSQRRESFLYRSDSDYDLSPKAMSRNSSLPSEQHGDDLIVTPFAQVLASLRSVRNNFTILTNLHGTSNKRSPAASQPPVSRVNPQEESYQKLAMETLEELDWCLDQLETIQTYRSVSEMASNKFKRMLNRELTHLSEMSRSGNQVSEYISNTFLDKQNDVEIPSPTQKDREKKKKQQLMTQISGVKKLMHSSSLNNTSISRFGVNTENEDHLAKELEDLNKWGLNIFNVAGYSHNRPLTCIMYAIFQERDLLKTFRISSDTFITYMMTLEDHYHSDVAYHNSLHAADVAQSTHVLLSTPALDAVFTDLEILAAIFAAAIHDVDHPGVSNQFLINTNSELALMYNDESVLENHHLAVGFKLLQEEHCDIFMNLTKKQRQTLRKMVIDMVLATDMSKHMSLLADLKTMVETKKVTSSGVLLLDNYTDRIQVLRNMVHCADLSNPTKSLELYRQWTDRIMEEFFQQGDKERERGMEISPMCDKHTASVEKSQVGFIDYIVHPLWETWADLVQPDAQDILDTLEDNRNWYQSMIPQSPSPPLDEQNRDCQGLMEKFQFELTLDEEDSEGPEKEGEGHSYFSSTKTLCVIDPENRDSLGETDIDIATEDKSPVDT
Method in brief: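 HEK293 ACTOne cells with CNG channel (1000/well), endogenous PDE4; membrane potential dye, compounds up to 22.9 uM final. Fluorescence Ex 535/Em 590; RO 20-1724 (100 uM final) as reference.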

[11] = target: Guanine nucleotide-binding protein G(i) subunit alpha-1 (Homo sapiens) (UniProt P63096); assay: qHTS Assay for Inhibitors of RGS12 GoLoco Motif Activity (Green Fluorophore) (AID 879); settings: Galphai1/FITC-RGS12 GoLoco peptide, fluorescence polarization; series mostly up to 57.1 µM;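 further: 0% = labeled peptide with Gαi1 and full inhibition = labeled peptide alone without protein; negative values mean loss of peptide binding seen as reduced polarization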
Guanine nucleotide-binding protein G(i) subunit alpha-1 (Homo sapiens), sequence (P63096 whole entry, looked up): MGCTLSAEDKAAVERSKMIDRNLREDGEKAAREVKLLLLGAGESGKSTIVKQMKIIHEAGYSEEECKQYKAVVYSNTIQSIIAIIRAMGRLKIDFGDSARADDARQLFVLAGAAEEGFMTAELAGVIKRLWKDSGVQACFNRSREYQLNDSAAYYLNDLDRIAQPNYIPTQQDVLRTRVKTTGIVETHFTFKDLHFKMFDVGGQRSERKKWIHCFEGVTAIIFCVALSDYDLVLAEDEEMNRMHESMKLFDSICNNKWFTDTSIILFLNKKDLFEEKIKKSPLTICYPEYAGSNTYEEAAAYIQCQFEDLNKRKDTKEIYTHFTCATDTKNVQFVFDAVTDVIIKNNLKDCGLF
Method in brief: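 Fluorescence polarization assay: 50 nM Gαi1 with 10 nM FITC-labeled RGS12 GoLoco peptide in 10 mM Tris pH 7.5, 150 mM NaCl, 0.1 mM GDP, 0.05% NP40, 10 min at room temperature with compound.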

[12] = target: Pyruvate kinase (Leishmania mexicana) (UniProt Q27686); assay: qHTS Validation Assay for Inhibitors of Leishmania Mexicana Pyruvate Kinase (AID 945);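 further: 0% = DMSO only neutral control wells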; settings: purified L. mexicana pyruvate kinase, enzyme activity, E451W mutant enzyme; series mostly up to 57.5 µM
Method in brief: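 Read-out: luminescence from PKLight stop/detection reagent, data normalized to DMSO. Reaction: 0.2 nM E451W LmPYK, 0.5 mM PEP, 0.1 mM ADP, pH 7.2, 1 h room temperature.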

[13] = target: Pyruvate kinase PKM (Homo sapiens) (UniProt P14618); assay: qHTS Assay for Activators of Human Muscle Pyruvate Kinase (AID 954; active means well fitted curve in the direction sought with a large enough effect, not every such curve was filed as active;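 further: 0% = uninhibited enzyme and -100% = no enzyme or full thiadiazolimine inhibition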); settings: purified human muscle pyruvate kinase, luciferase-coupled luminescence, 1 h; series mostly up to 57.5 µM
Pyruvate kinase PKM (Homo sapiens), sequence (P14618 whole entry, looked up): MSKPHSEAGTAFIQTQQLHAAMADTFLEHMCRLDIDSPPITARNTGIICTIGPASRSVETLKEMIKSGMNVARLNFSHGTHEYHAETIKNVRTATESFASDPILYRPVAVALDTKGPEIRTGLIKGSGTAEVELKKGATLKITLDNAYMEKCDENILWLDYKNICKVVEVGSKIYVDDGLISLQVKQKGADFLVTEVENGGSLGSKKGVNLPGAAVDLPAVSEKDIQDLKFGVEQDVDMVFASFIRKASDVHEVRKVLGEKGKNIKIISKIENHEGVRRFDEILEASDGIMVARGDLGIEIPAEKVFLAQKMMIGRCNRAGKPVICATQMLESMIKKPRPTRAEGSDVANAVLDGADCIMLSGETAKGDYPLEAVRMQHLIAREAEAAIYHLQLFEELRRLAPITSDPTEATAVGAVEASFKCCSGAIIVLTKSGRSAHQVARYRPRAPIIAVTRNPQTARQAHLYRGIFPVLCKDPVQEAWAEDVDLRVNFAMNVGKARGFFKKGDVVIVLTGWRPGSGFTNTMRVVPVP
Method in brief: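 Purified human PKM2 (0.1 nM) with 0.5 mM PEP (Km) and 0.1 mM ADP in 50 mM imidazole pH 7.2, KCl, MgCl2, 1 h at room temperature; ATP formed read by coupled luciferase luminescence. Normalized to no-enzyme/110 uM thiadiazolimine inhibition; 0.3 nM enzyme column for activation.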

[14] = target: Alpha-galactosidase (Coffea arabica) (UniProt Q42656); assay: Counterscreen for Glucocerebrosidase Inhibitors: qHTS Assay for Coffee Bean alpha-Galactosidase at pH 4.5 (AID 957); settings: purified coffee bean alpha-galactosidase, fluorogenic substrate; series mostly up to 76.9 µM;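 further: plate controls were enzyme alone for no effect and no enzyme for full effect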
Alpha-galactosidase (Coffea arabica), sequence (Q42656 whole entry, looked up): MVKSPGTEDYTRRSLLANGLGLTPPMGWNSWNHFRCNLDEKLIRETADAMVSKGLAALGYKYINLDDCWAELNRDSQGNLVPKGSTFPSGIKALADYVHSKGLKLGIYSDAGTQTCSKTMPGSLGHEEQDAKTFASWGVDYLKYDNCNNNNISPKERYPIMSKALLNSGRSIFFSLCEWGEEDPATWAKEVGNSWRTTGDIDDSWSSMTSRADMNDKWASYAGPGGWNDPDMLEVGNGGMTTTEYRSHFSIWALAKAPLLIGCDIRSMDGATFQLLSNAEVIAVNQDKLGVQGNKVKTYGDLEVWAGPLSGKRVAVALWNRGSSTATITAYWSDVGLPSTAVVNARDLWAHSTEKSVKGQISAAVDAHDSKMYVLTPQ
Method in brief: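 Green coffee bean enzyme (2 nM final) was incubated with compounds (0.7 nM to 77 uM) and 4-methylumbelliferyl alpha-D-galactopyranoside (80 uM final) in 50 mM citric acid, 0.005% Tween-20, pH 4.5, 20 min at room temperature; AC50 from Hill fits.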

[15] = target: Alpha-galactosidase A (Homo sapiens) (UniProt P06280); assay: Counterscreen for Glucocerebrosidase Inhibitors: qHTS Assay for Human alpha-Galactosidase at pH 4.5 (AID 992); settings: purified enzyme, fluorogenic substrate; series mostly up to 76.9 µM; further: 0% is about no effect
Alpha-galactosidase A (Homo sapiens), sequence (P06280 whole entry, looked up): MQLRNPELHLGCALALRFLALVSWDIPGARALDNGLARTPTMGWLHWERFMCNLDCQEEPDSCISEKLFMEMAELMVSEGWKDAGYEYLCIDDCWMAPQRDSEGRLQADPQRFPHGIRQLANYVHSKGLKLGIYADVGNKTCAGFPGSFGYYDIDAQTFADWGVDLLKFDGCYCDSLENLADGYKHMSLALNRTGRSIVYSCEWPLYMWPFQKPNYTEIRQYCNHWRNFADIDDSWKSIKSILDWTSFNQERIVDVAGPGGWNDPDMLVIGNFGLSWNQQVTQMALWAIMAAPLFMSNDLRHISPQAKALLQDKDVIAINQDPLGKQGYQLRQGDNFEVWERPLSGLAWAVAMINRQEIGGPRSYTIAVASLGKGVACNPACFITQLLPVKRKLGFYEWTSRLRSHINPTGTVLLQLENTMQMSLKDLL
Method in brief: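 Human enzyme (2 nM) with 80 uM 4-methylumbelliferyl alpha-D-galactopyranoside in 50 mM citric acid, 0.005% Tween-20, pH 4.5, 20 min at room temperature. Compounds 0.7 nM–77 uM; fluorescence Ex 365/Em 440 after pH 10 stop; AC50 from Hill fits.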

[16] = target: alpha-glucosidase (Oryza sativa, rice) (UniProt Q653V4); assay: Counterscreen for Glucocerebrosidase Inhibitors: qHTS Assay for Rice alpha-Glucosidase at pH 5.0 (AID 997); settings: rice alpha-glucosidase enzyme activity; series mostly up to 76.9 µM;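 further: 0% = full activity with enzyme and -100% = basal without enzyme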
Method in brief: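 Rice alpha-glucosidase (4 nM final) with 400 uM 4-methylumbelliferyl-alpha-D-glucopyranoside in citrate buffer pH 5.0, 20 min at room temperature, stopped at pH 10; fluorescence 365/440 nm, compounds 0.7 nM–77 uM, AC50 from Hill fits.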

[17] = target: Alpha-galactosidase (Coffea arabica) (UniProt Q42656); assay: Counterscreen for Glucocerebrosidase Inhibitors: qHTS Assay for Coffee Bean alpha-Galactosidase at pH 5.9 (AID 998); settings: coffee bean alpha-galactosidase enzyme assay; series mostly up to 76.9 µM;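 further: plate controls were uninhibited enzyme for no effect and no-enzyme basal signal for full effect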
Method in brief: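 Green coffee bean enzyme (2 nM) with 4-methylumbelliferyl alpha-D-galactopyranoside (80 uM) in 50 mM citric acid, 0.005% Tween-20, pH 5.9, 20 min at room temperature; compounds 0.7 nM–77 uM. Stopped at pH 10, fluorescence Ex365/Em440; Hill-fit AC50.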

[18] = qHTS Assay for Lipid Storage Modulators (AID 1519; calls by dose curve; on activity change, negative = inhibition: on the % scale 0 is the no-effect control and ±100 the full control effect); settings: Drosophila S3 cells, BODIPY lipid droplet/cell ratio, laser cytometry, cells loaded with oleic acid
Method in brief: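 Cells seeded at 5,000 per well were treated with compounds over a concentration series and loaded with oleic acid (400 uM, as added). Lipid droplet fluorescence (488 nm excitation, 500-530 nm channel) was read by laser-scanning cytometry and normalized to 20 uM Triacsin C.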

C/C(=C\[C@@H](N)C(=O)O)CP(=O)(O)O
inactive: Potency [1] > 46 µM | Potency [2] > 46 µM | outcome [3] | Potency [4] | Potency [5] | Potency [6]

Oc1ccc2c3c1O[C@H]1c4oc5ccccc5c4C[C@]4(O)[C@H](C2)N(CC2CC2)CC[C@@]314
inactive: outcome [7] | Potency [8] | activity change, negative = inhibition ([9]; at 38 µM (top of the series)) -24.9% | Potency [1] > 46 µM | Potency [2] > 46 µM | outcome [3] | Potency [10] | outcome [11] | outcome [12] | outcome [13] | outcome [14] | outcome [15] | outcome [16] | outcome [17] | Potency [5] | Potency [6]

C[C@@H](N)Cn1ccc2cc(F)c(Cl)cc21
active: Potency [8] 0.0501 µM
inactive: Potency [1] > 46 µM | Potency [2] > 46 µM | outcome [3] | Potency [10] | Potency [4] | Potency [5] | Potency [6]

Cc1c(C(=O)c2ccc3ccccc3c2)c2cccc3c2n1[C@H](CN1CCOCC1)CO3
inactive: Potency [8] | Potency [1] > 46 µM | Potency [2] > 46 µM | Potency [10] | Potency [5] | Potency [6]

CC1(C)N(O)C(c2ccc(C(=O)O)cc2)=[N+]([O-])C1(C)C
active: Potency [8] 31.6 µM
inactive: Potency [1] > 46 µM | Potency [2] > 46 µM | outcome [3] | Potency [5] | Potency [6]

CN(C)c1ccc(/C=C2\CCCN=C2c2cccnc2)cc1
inactive: Potency [6]

CCCCCCCCCOc1ccc2[nH]cc(CCN)c2c1
inactive: Potency [1] > 46 µM | Potency [2] > 46 µM | Potency [10] | Potency [5] | Potency [6]
active: Potency [8] 0.0398 µM

NC(=NCc1ccc(Cl)cc1)SCCCc1cnc[nH]1
inactive: Potency [1] > 46 µM | Potency [2] > 46 µM | outcome [3] | Potency [5] | Potency [6]

CC(C)(C)NC[C@@H](O)COc1cccc2[nH]c(C#N)cc12
inactive: Potency [1] > 46 µM | Potency [2] > 46 µM | outcome [3] | activity change, negative = inhibition ([18]; at 57.5 µM (top of the series)) 2.4% | Potency [4] | Potency [5] | Potency [6]
-20.5%: max response ([18]; measured here: cell count channel max response)
-17.5%: max response ([18]; measured here: lipid channel max response)

O=C(O)c1ccccc1-c1c2cc(Br)c(=O)cc-2oc2[c]([Hg])c(O)c(Br)cc12
active: Potency [8] 15.8 µM
inactive: outcome [7] | activity change, negative = inhibition ([9]; at 17.2 µM (top of the series)) -24.9% | Potency [2] > 20.6 µM | outcome [3] | Potency [10] | Potency [4]
